# Laboratory results taken from article PMC11006913.
# Assays:
# Test in all cases: PBM; 200 nM protein, PBS
# Conditions in all cases: dsDNA, one strand shown
# PITX2 = PITX2 (Homo sapiens, UniProt Q99697 72-157)
# HOXD13 = HOXD13 (Homo sapiens, UniProt P35453 263-343)
# CRX = CRX (Homo sapiens, UniProt O43186 26-111, R41L)
# NKX3-2 [1] = target: NKX3-2 (Homo sapiens, UniProt P78367 192-278, P234S)
# NKX3-2 [2] = target: NKX3-2 (Homo sapiens, UniProt P78367 192-278)
# SHOX = SHOX (Homo sapiens, UniProt O15266 103-189, R173C)
# PROP1 [3] = target: PROP1 (Homo sapiens, UniProt O75360 56-141)
# HESX1 = HESX1 (Homo sapiens, UniProt Q9UBX0 95-180, R109Q)
# PROP1 [4] = target: PROP1 (Homo sapiens, UniProt O75360 56-141, R99H)
# PROP1 [5] = target: PROP1 (Homo sapiens, UniProt O75360 56-141, F88S)
# Sequence of PROP1 (Homo sapiens, UniProt O75360 56-141, F88S) (O75360 56-141 F88S): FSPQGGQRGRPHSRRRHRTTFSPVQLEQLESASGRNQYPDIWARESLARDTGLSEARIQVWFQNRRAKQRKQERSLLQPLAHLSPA
# Sequence of HOXD13 (P35453 263-343): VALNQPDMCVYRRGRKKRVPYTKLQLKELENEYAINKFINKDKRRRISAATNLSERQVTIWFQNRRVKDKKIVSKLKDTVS
# Sequence of CRX (O43186 26-111 R41L): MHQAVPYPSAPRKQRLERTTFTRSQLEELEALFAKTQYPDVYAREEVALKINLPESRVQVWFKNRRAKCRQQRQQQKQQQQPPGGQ
# Sequence of PROP1 (Homo sapiens, UniProt O75360 56-141) (O75360 56-141): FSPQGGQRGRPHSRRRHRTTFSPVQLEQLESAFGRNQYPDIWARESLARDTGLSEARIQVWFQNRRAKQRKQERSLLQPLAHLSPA
# Sequence of PROP1 (Homo sapiens, UniProt O75360 56-141, R99H) (O75360 56-141 R99H): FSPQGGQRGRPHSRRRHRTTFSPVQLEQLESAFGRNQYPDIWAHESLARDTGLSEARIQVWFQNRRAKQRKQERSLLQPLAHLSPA
# Sequence of NKX3-2 (Homo sapiens, UniProt P78367 192-278, P234S) (P78367 192-278 P234S): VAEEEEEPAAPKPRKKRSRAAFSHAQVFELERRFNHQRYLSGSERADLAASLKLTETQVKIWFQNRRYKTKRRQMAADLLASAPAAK
# Sequence of SHOX (O15266 103-189 R173C): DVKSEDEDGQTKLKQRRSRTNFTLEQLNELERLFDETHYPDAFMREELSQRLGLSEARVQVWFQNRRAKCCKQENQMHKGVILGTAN
# Sequence of NKX3-2 (Homo sapiens, UniProt P78367 192-278) (P78367 192-278): as the sequence (P78367 192-278 P234S) above, with S43P counted along it
# Sequence of HESX1 (Q9UBX0 95-180 R109Q): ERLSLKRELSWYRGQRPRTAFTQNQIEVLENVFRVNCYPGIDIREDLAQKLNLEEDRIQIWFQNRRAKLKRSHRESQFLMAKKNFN
sequence,measurement,setting,value
AGATCAAC,binding signal,PITX2,"10.1 upbm affinity estimate (log intensity, higher = more binding, comparable within an allelic series)"
CACCGGGC,binding signal,PITX2,"7.98 upbm affinity estimate (log intensity, higher = more binding, comparable within an allelic series)"
ACTGGTGC,binding signal,PITX2,"7.7 upbm affinity estimate (log intensity, higher = more binding, comparable within an allelic series)"
CCTCAACG,binding signal,PITX2,"7.97 upbm affinity estimate (log intensity, higher = more binding, comparable within an allelic series)"
CAACCATC,binding signal,PITX2,"8.24 upbm affinity estimate (log intensity, higher = more binding, comparable within an allelic series)"
AGGGCTTA,binding signal,PITX2,"12.3 upbm affinity estimate (log intensity, higher = more binding, comparable within an allelic series)"
AATCCAAT,binding signal,PITX2,"10.9 upbm affinity estimate (log intensity, higher = more binding, comparable within an allelic series)"
ACGTTCCG,binding signal,PITX2,"7.96 upbm affinity estimate (log intensity, higher = more binding, comparable within an allelic series)"
CTATCGCC,binding signal,PITX2,"8.13 upbm affinity estimate (log intensity, higher = more binding, comparable within an allelic series)"
AGAGCTCA,binding signal,PITX2,"9.42 upbm affinity estimate (log intensity, higher = more binding, comparable within an allelic series)"
GAGTGCGC,binding signal,PITX2,"7.98 upbm affinity estimate (log intensity, higher = more binding, comparable within an allelic series)"
ACGATGCC,binding signal,PITX2,"7.9 upbm affinity estimate (log intensity, higher = more binding, comparable within an allelic series)"
ACAGGGTG,binding signal,PITX2,"7.94 upbm affinity estimate (log intensity, higher = more binding, comparable within an allelic series)"
TGGTCGAA,binding signal,PITX2,"7.84 upbm affinity estimate (log intensity, higher = more binding, comparable within an allelic series)"
CCTACCAG,binding signal,PITX2,"8.01 upbm affinity estimate (log intensity, higher = more binding, comparable within an allelic series)"
ACTCTCGG,binding signal,PITX2,"8.08 upbm affinity estimate (log intensity, higher = more binding, comparable within an allelic series)"
CCTGCTTA,binding signal,PITX2,"10.3 upbm affinity estimate (log intensity, higher = more binding, comparable within an allelic series)"
GGAGAGAC,binding signal,PITX2,"8.03 upbm affinity estimate (log intensity, higher = more binding, comparable within an allelic series)"
GACGCGAC,binding signal,PITX2,"7.93 upbm affinity estimate (log intensity, higher = more binding, comparable within an allelic series)"
CGACGTCA,binding signal,PITX2,"8.05 upbm affinity estimate (log intensity, higher = more binding, comparable within an allelic series)"
CGAGCGTC,binding signal,PITX2,"7.93 upbm affinity estimate (log intensity, higher = more binding, comparable within an allelic series)"
ATTCAAAT,binding signal,PITX2,"9.75 upbm affinity estimate (log intensity, higher = more binding, comparable within an allelic series)"
CTGTCGAC,binding signal,PITX2,"7.99 upbm affinity estimate (log intensity, higher = more binding, comparable within an allelic series)"
CGCCAGCA,binding signal,PITX2,"8 upbm affinity estimate (log intensity, higher = more binding, comparable within an allelic series)"
GCACGCCA,binding signal,PITX2,"7.9 upbm affinity estimate (log intensity, higher = more binding, comparable within an allelic series)"
CCAAATCG,binding signal,PITX2,"9.39 upbm affinity estimate (log intensity, higher = more binding, comparable within an allelic series)"
CCTTCCAC,binding signal,PITX2,"8.11 upbm affinity estimate (log intensity, higher = more binding, comparable within an allelic series)"
CGGAATCC,binding signal,PITX2,"10.1 upbm affinity estimate (log intensity, higher = more binding, comparable within an allelic series)"
GGTCTTTA,binding signal,PITX2,"9.73 upbm affinity estimate (log intensity, higher = more binding, comparable within an allelic series)"
CACTAGTG,binding signal,PITX2,"8.21 upbm affinity estimate (log intensity, higher = more binding, comparable within an allelic series)"
GAATATTA,binding signal,PITX2,"9.35 upbm affinity estimate (log intensity, higher = more binding, comparable within an allelic series)"
GGTATTAA,binding signal,PITX2,"12.3 upbm affinity estimate (log intensity, higher = more binding, comparable within an allelic series)"
ACAGATCT,binding signal,PITX2,"9.05 upbm affinity estimate (log intensity, higher = more binding, comparable within an allelic series)"
CAGTTTCA,binding signal,PITX2,"7.95 upbm affinity estimate (log intensity, higher = more binding, comparable within an allelic series)"
ATAAATCC,binding signal,PITX2,"12.3 upbm affinity estimate (log intensity, higher = more binding, comparable within an allelic series)"
GCATGCAC,binding signal,PITX2,"7.85 upbm affinity estimate (log intensity, higher = more binding, comparable within an allelic series)"
AGCGTGGG,binding signal,PITX2,"8.14 upbm affinity estimate (log intensity, higher = more binding, comparable within an allelic series)"
GCGCTGCA,binding signal,PITX2,"8.03 upbm affinity estimate (log intensity, higher = more binding, comparable within an allelic series)"
ACCGTTGC,binding signal,PITX2,"8.17 upbm affinity estimate (log intensity, higher = more binding, comparable within an allelic series)"
GTGCCAGA,binding signal,PITX2,"8.11 upbm affinity estimate (log intensity, higher = more binding, comparable within an allelic series)"
AATGAGTA,binding signal,HOXD13,"10.8 upbm affinity estimate (log intensity, higher = more binding, comparable within an allelic series)"
AATAATGC,binding signal,HOXD13,"10.8 upbm affinity estimate (log intensity, higher = more binding, comparable within an allelic series)"
CTAAGCCC,binding signal,PITX2,"12.3 upbm affinity estimate (log intensity, higher = more binding, comparable within an allelic series)"
same,binding signal,CRX,"11.5 upbm affinity estimate (log intensity, higher = more binding, comparable within an allelic series)"
ATTACAGA,binding signal,PITX2,"9.82 upbm affinity estimate (log intensity, higher = more binding, comparable within an allelic series)"
CTGAGATA,binding signal,PITX2,"9.22 upbm affinity estimate (log intensity, higher = more binding, comparable within an allelic series)"
TATATCAA,binding signal,HOXD13,"10.8 upbm affinity estimate (log intensity, higher = more binding, comparable within an allelic series)"
GATGATAA,binding signal,PITX2,"9.84 upbm affinity estimate (log intensity, higher = more binding, comparable within an allelic series)"
TAACTAAA,binding signal,HOXD13,"10.7 upbm affinity estimate (log intensity, higher = more binding, comparable within an allelic series)"
ACGATATA,binding signal,HOXD13,"10.9 upbm affinity estimate (log intensity, higher = more binding, comparable within an allelic series)"
ATCATTCA,binding signal,HOXD13,"10.6 upbm affinity estimate (log intensity, higher = more binding, comparable within an allelic series)"
CTAAATCC,binding signal,PITX2,"12.4 upbm affinity estimate (log intensity, higher = more binding, comparable within an allelic series)"
TATGATCA,binding signal,PITX2,"9.32 upbm affinity estimate (log intensity, higher = more binding, comparable within an allelic series)"
CATCGACC,binding signal,PITX2,"8.07 upbm affinity estimate (log intensity, higher = more binding, comparable within an allelic series)"
same,binding signal,NKX3-2 [1],"10.6 upbm affinity estimate (log intensity, higher = more binding, comparable within an allelic series)"
same,binding signal,NKX3-2 [2],"10.6 upbm affinity estimate (log intensity, higher = more binding, comparable within an allelic series)"
AAGCTAGG,binding signal,PITX2,"9.89 upbm affinity estimate (log intensity, higher = more binding, comparable within an allelic series)"
same,binding signal,NKX3-2 [1],"10.4 upbm affinity estimate (log intensity, higher = more binding, comparable within an allelic series)"
same,binding signal,NKX3-2 [2],"10.4 upbm affinity estimate (log intensity, higher = more binding, comparable within an allelic series)"
ATCTAATG,binding signal,PITX2,"9.77 upbm affinity estimate (log intensity, higher = more binding, comparable within an allelic series)"
GTTAAAGA,binding signal,HOXD13,"10.8 upbm affinity estimate (log intensity, higher = more binding, comparable within an allelic series)"
AATTATGG,binding signal,SHOX,"9.26 upbm affinity estimate (log intensity, higher = more binding, comparable within an allelic series)"
GACGTTTA,binding signal,HOXD13,"10.7 upbm affinity estimate (log intensity, higher = more binding, comparable within an allelic series)"
TGGCTTAA,binding signal,PITX2,"12.3 upbm affinity estimate (log intensity, higher = more binding, comparable within an allelic series)"
same,binding signal,CRX,"11.5 upbm affinity estimate (log intensity, higher = more binding, comparable within an allelic series)"
AGAGTTAA,binding signal,HOXD13,"10.7 upbm affinity estimate (log intensity, higher = more binding, comparable within an allelic series)"
ACTTAATC,binding signal,PITX2,"12.3 upbm affinity estimate (log intensity, higher = more binding, comparable within an allelic series)"
same,binding signal,CRX,"12.4 upbm affinity estimate (log intensity, higher = more binding, comparable within an allelic series)"
AATTAGGT,binding signal,SHOX,"9.2 upbm affinity estimate (log intensity, higher = more binding, comparable within an allelic series)"
same,binding signal,PROP1 [3],"11 upbm affinity estimate (log intensity, higher = more binding, comparable within an allelic series)"
same,binding signal,HESX1,"8.66 upbm affinity estimate (log intensity, higher = more binding, comparable within an allelic series)"
same,binding signal,PROP1 [4],"10.6 upbm affinity estimate (log intensity, higher = more binding, comparable within an allelic series)"
same,binding signal,PROP1 [5],"7.74 upbm affinity estimate (log intensity, higher = more binding, comparable within an allelic series)"
ACACAATA,binding signal,HOXD13,"10.6 upbm affinity estimate (log intensity, higher = more binding, comparable within an allelic series)"
AAGTTGTA,binding signal,HOXD13,"10.7 upbm affinity estimate (log intensity, higher = more binding, comparable within an allelic series)"
AGGAGGCC,binding signal,PITX2,"8.05 upbm affinity estimate (log intensity, higher = more binding, comparable within an allelic series)"
same,binding signal,PROP1 [3],"6.87 upbm affinity estimate (log intensity, higher = more binding, comparable within an allelic series)"
same,binding signal,PROP1 [4],"6.81 upbm affinity estimate (log intensity, higher = more binding, comparable within an allelic series)"
same,binding signal,PROP1 [5],"6.57 upbm affinity estimate (log intensity, higher = more binding, comparable within an allelic series)"
ATCAATAC,binding signal,HOXD13,"10.5 upbm affinity estimate (log intensity, higher = more binding, comparable within an allelic series)"
TATTGCGA,binding signal,HOXD13,"10.6 upbm affinity estimate (log intensity, higher = more binding, comparable within an allelic series)"
ACCATCGT,binding signal,PITX2,"7.89 upbm affinity estimate (log intensity, higher = more binding, comparable within an allelic series)"
TATATGCA,binding signal,HOXD13,"10.8 upbm affinity estimate (log intensity, higher = more binding, comparable within an allelic series)"
AGACTATA,binding signal,HOXD13,"10.7 upbm affinity estimate (log intensity, higher = more binding, comparable within an allelic series)"
ATAGGCTC,binding signal,PITX2,"9.54 upbm affinity estimate (log intensity, higher = more binding, comparable within an allelic series)"
